From PubChem
Compounds with a hit are over-represented: about 4.2% of the library has one in this group of screens.
Sfp inh: inhibitors of Bacillus subtilis Sfp phosphopantetheinyl transferase; 3.5% of 310,000 active; Q9F4F7; Biochemical Sfp PPTase activity, qHTS; AID 1490; Potency, µM, inactives show largest response in the series, negative = inhibition, actives largely listed as inhibitors;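 further: the enzyme is Sfp with the accession as filed and its product quenches rhodamine fluorescence; potency means the concentration at half of the fitted maximal effect; 0% = enzyme reaction without inhibitor and -100% = no enzyme wells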
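Step 1, compound plus 15 nM Sfp-PPTase, 15 min, room temperature. Step 2, add rhodamine-CoA (5 uM) and BHQ-2-YbbR (12.5 uM). Step 3, read 525/598 nm fluorescence at 0 and 30 min.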
ClpP mod: qHTS Assay for Activators of ClpP; purified B. subtilis ClpP, FRET peptide cleavage, 20 min; ATP-dependent Clp protease proteolytic subunit (Bacillus subtilis (strain 168)), P80244; Potency, µM (titrated, usually from 57.5 µM), for inactives: at the highest dose activity change, negative = active; 1.9% of 340,000 active; active means well fitted falling curve with a large enough effect; inconclusive means small, poorly fitted or top-dose-only effect; inactive means no such curve, though single readings can be large or run the other way; further: potency means the concentration at half of the fitted maximal effect; the source files actives as falling curves though it sought activators and does not explain the sign; nearly all actives have a fitted effect of over 65% in size
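Buffer: 100 mM Tris/HCl pH8, 100 mM KCl, 0.05% low protease BSA, 2.5% glycerol, 0.01% Tween-20. ClpP 10 microg/mL final; 20 min RT; delta FRET normalized to ADEP and DMSO controls.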
uPA surface inh: blocks generation of uPA at the cell surface. cell surface uPA generation assay, qHTS. Potency, µM (top dose mostly 38.3 µM), without a hit: at the highest dose activity change, negative = inhibition, usual class: inhibitors. 0.31% of 330,000 active. AID 540303; active means well fitted inhibition curve with a large enough effect; inconclusive means small, poorly fitted or top-dose-only effect; inactive means no such curve, though single readings can be large or run the other way; tested in mouse RAW 264.7 cells; further: potency means the concentration at half of the fitted maximal effect; on the % scale 0 is the no-effect control and ±100 the full control effect; nearly all actives have a fitted effect of over 55% in size
TCR act: activators of T cell receptors | primary human leukocytes, anti-CD3, IL-2 HTRF, 48 h | Potency, µM (doses to about 9.22 µM), for the others: top-dose activation of IL-2 secretion, hits mostly activators | 330,000 tested, under 10 active | AID 504894; further: % of control where 0% means no effect
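1) Mix primary human leukocytes, a-CD3 beads and compound. 2) Incubate 48 hr. 3) Add HTRF IL-2 reagents (a-IL-2-K, a-IL-2-d2).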
Starred values were filed as active, the others as inactive; ? = inconclusive; nt = no result shown; ! = not confirmed by another sample; [ ] = dose if it differs, or a comment. Unless noted, the call rests on the fitted dose curve; in most records, active means well fitted curve in the direction sought with a large enough effect; inconclusive means small, poorly fitted or top-dose-only effect, or another doubt; inactive means no such curve, though single readings can be large; an effect the other way counts as inactive or inconclusive.

SMILES	Sfp inh	ClpP mod	uPA surface inh	TCR act
COc1ccc(N2C(=O)/C(=C/c3ccc(C)o3)C(=O)NC2=S)cc1	22.4µM*	-0.6%	-12.4%	-4.5%
O=c1[nH]c(=O)n(C2CCCCC2)c(O)c1C1NCCc2ccccc21 (stereo unspecified)	35.5µM*	-0.3%	-0.5%	-1.3%
Fc1cccc(CCNCc2ccccn2)c1	56.2µM*	-3.6%	-3.3%	4.5%
CCCCC/C=C\C/C=C\C/C=C\C/C=C\CCCC(=O)N(Cc1ccc(O)c(Cl)c1)Cc1ccc(O)c(Cl)c1	-5.2%	nt	nt	nt
CN(C)C(=O)Oc1ccc(Cl)c2ccccc12	-6.1%	0.2%	1.7%	-4.3%
CN1CCN(c2ccc(/C=C3\C(=O)NC(=S)N(c4cccc(Br)c4)C3=O)o2)CC1	9.5%	0.7%	-9.1%	4.9%[46.1 µM]
CCOC(=O)CC(NC(=O)C(Cc1ccc(N(CCCl)CCCl)cc1)NC(C)=O)C(=O)OCC (stereo unspecified)	79.4µM*	nt	-9.2%	0.0%
O=C1NCN(c2ccccc2)C12CCNCC2	-24.6%	1.2%	nt	nt
COc1ccc(-c2sc3ccccc3c2-c2ccc(OCCN(C)C)cc2)cc1	nt	3.4%	?	2.8%
CCC1CN2CCC1CC2C(Oc1cc2ccccc2c2ccccc12)c1ccnc2ccc(O)cc12 (stereo unspecified)	-20.1%	nt	nt	nt
COc1ccc(C[C@H]2CN3C(=NC[C@@H]3Cc3ccc(O)cc3)N2C[C@H](C)NC(=O)c2ccc(C)c(Br)c2)cc1	?	-4.3%	?	7.6%
CN(C)C1C(=O)C(C(N)=O)=C(O)[C@@]2(O)C(=O)C3=C(O)c4c(O)ccc(Cl)c4[C@](C)(O)C3CC12 (stereo partly specified)	-59.5%	nt	nt	nt
COC(=O)[C@H]1C[C@H]2CC[C@H](O)C[C@H]2N1CC1CC1	11.5%	nt	nt	nt
Cc1nc2ccccc2c(=O)n1-c1cccc(C(F)(F)F)c1	11.4%	28.2µM*	-3.0%	nt
CCCNC(=O)c1c(N)n(Cc2ccc3c(c2)OCO3)c2nc3ccccc3nc12	1.9%	-28.4%	-0.6%	0.4%
NC(=O)c1ccc(N=Nc2c(O)[nH]c(=O)[nH]c2=O)cc1	14.2%	nt	nt	-3.8%[46.1 µM]
O=C1CCCN1C(=O)c1cncc(Br)c1	11.0%	-1.5%	1.7%	-4.2%
N[C@@H](Cc1cc(Br)c(O)c(Br)c1)C(=O)O	50.1µM*	nt	nt	nt
CN(C)c1ncc(/C=C2/C(=O)NC(=S)N(C3CCCCC3)C2=O)cn1	44.7µM*	nt	nt	nt
CN1CCC(n2nccc2N)CC1	-1.2%	-2.6%	2.3%	-5.3%
O=C(O)CNC(=O)[C@@H](CS)Cc1ccccc1	35.5µM*	nt	nt	nt
Clc1cccc(CN2CCCCC2c2cccnc2)c1 (stereo unspecified)	50.1µM*	0.1%	2.6%	6.1%
CCOc1cc(C=C2C(=O)NC(=O)NC2=O)ccc1OCC(=O)N1CCOCC1	?	13.5%	7.1%	-6.1%[46.1 µM]
CCO[C@@H]1OC(C(=O)NCc2ccccc2)=C[C@H](c2csc3ccccc23)[C@H]1CCCO	-3.1%	0.4%	?	-1.1%
CC(C)n1c(/C=C\[C@@H](O)C[C@@H](O)CC(=O)O)c(-c2ccc(F)cc2)c2ccccc21	46.5%	nt	nt	nt
SMILES	Sfp inh	ClpP mod	uPA surface inh	TCR act
Cn1c(O)c(N=Nc2ccc(S(=O)(=O)N3CCOCC3)cc2)c(=O)n(C)c1=O	1.7%	0.2%	-2.3%	0.8%[46.1 µM]
CC(Oc1ccc(Cl)cc1Cl)C(=O)Nc1ccc(S(=O)(=O)Nc2cnc3ccccc3n2)cc1 (stereo unspecified)	-7.8%	15.8µM*	-2.5%	-1.1%
CC(=O)O[C@H]1C[C@H](O[C@H]2[C@@H](O)CC(O[C@H]3[C@@H](O)C[C@H](O[C@H]4CC[C@@]5(C)[C@H](CC[C@@H]6[C@@H]5CC[C@]5(C)[C@@H](C7=CC(=O)OC7)CC[C@]65O)C4)O[C@@H]3C)O[C@@H]2C)O[C@H](C)[C@H]1O[C@@H]1O[C@H](CO)[C@@H](O)[C@H](O)[C@H]1O (stereo partly specified)	11.1%	nt	nt	nt
COc1ccc(NC2=NC(C)(C)CS2)cc1	56.2µM*	2.2%	0.2%	7.0%
CC1CC2OC2/C=C\C=C/C(=O)Cc2c(Cl)c(O)cc(O)c2C(=O)O1 (stereo unspecified)	-7.6%	nt	nt	nt
O=C1NC(=O)N(c2cccc(F)c2)C(=O)/C1=C/c1ccc(N2CCOCC2)cc1	31.6µM*	-3.4%	-1.6%	8.6%
c1ccc2c(CCNC3CCCCC3)c[nH]c2c1	50.1µM*	nt	1.6%	0.1%
Oc1ccccc1-[n+]1c(-c2ccccc2)cc(-c2ccccc2)cc1-c1ccccc1	nt	1.9%	?	-8.9%
CCOc1ccc2cc(C#N)c(=O)oc2c1	8.3%	nt	nt	nt
N#CC(C#N)=Cc1ccc([N+](=O)[O-])c(O)c1	35.5µM*	nt	nt	nt
Cc1ccccc1-[n+]1c(-c2ccccc2)cc(-c2ccccc2)cc1-c1ccccc1	nt	-26.9%	7.94µM*	10.6%
OCc1cc(C(O)CNCCCCCCOCCCCc2ccccc2)ccc1O (stereo unspecified)	56.2µM*!	4.9%	?	-9.6%
CN(C)c1ccc(/C=C2/C(=O)NC(=O)N(CCc3ccc(F)cc3)C2=O)cc1	-22.7%	-0.3%	22.1%	0.9%[46.1 µM]
CCOC(=O)[C@]12Cc3cc4c(cc3[C@H]1N(Cc1ccccc1)C(=O)c1ccccc12)OCO4	nt	-3.7%	12.6µM*	-4.3%
N#Cc1c(Oc2cccc(OS(=O)(=O)CCCC(F)(F)F)c2)cccc1C(F)(F)F	20.1%	nt	nt	nt
Cc1cccc(-n2c(C)nc3ccccc3c2=O)n1	15.7%	1.8%	4.5%	-8.2%[46.1 µM]
Cn1c(O)c(/C=N/Nc2ccccc2)c(=O)n(C)c1=O	56.2µM*	nt	2.6%	2.6%
CC(C)CNC(=O)c1c(N)n(Cc2ccc3c(c2)OCO3)c2nc3ccccc3nc12	-19.7%	14.1µM*	6.0%	-0.4%
CCOc1ccc(N2C(=O)/C(=C/c3ccc(C)o3)C(=O)NC2=S)cc1	22.4µM*	0.5%	-8.1%	-1.6%
CC(C)CCNC(=O)c1c(N)n(Cc2ccc3c(c2)OCO3)c2nc3ccccc3nc12	-10.7%	28.2µM*	nt	2.9%
CCOP(=O)(C1=C(O)C(=O)C(C(C)(C)C)=CC1=O)c1ccccc1 (stereo unspecified)	39.8µM*	nt	-2.4%	3.9%
COc1cc(C=C2C(=O)NC(=O)NC2=O)ccc1OS(=O)(=O)c1ccccc1[N+](=O)[O-]	50.1µM*	nt	-0.1%	1.7%
CCCCC/C=C\C/C=C\C/C=C\C/C=C\CCCC(=O)Nc1ccc(O)cc1	32.8%	nt	nt	nt
Cc1cc(N2CCCC2)ccc1C=C(C#N)C#N	11.5%	0.5%	1.6%	4.3%
CN(C(=O)Cc1ccc(Cl)c(Cl)c1)[C@H](CN1CCCC1)c1cccc(N=C=S)c1	50.1µM*	nt	nt	nt
CSc1ncc(/C=C2/C(=O)NC(=O)N(C3CCCCC3)C2=O)cn1	39.8µM*	0.3%	-0.3%	1.5%
CCOc1cc(C=C2C(=O)NC(=O)NC2=O)ccc1OS(=O)(=O)c1ccccc1	50.1µM*	-1.3%	-8.2%	2.0%
